FMDV antiviral = High Throughput Screening for Foot and Mouth Disease Virus Antivirals | Potency, µM (series often up to 57.9 µM), without a hit: top-dose activity change, negative = inhibition, most hits filed as inhibitors | actives 1.2% (n = 410,000) | FMDV antiviral cell-based qHTS | AID 1159524, 2015; calls by dose curve; tested in HEK293T cells; further: read-out not given here; nearly all actives have a fitted effect of over 45% in size
Sm TGR block = qHTS Assay for the Inhibitors of Schistosoma Mansoni Peroxiredoxins; Schistosoma mansoni thioredoxin glutathione reductase (TGR), Q962Y6; purified TGR, DTNB reduction, TNB absorbance 405 nm; Potency, µM (highest dose often 114 µM), inactives show at the top dose activity change, negative = inhibition, usual class: inhibitors; actives 3% (n = 360,000); AID 485364, 2010; further: nearly all actives have a fitted effect of over 60% in size
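Kinetic colorimetric format: TGR-catalysed, NADPH-driven DTNB reduction monitored via TNB absorbance. Enzyme dispensed at 20 nM; compound exposure 15 min at room temperature before reaction start.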
RE007 growth inh = qHTS Assay for Inhibitors of the HIV-1 protein Vpr | AID 651644, 2012 | S. pombe RE007 Vpr strain, BacTiter-Glo ATP luminescence, 24 h | actives 0.21% (n = 360,000) | Potency, µM (doses to about 92.2 µM), for inactives: top-dose activity change, negative = less growth, most hits filed as inhibitors; active means well fitted falling curve with a large enough effect; inconclusive means small, poorly fitted or top-dose-only effect; inactive means no such curve, though single readings can be large or run the other way; further: nearly all actives have a fitted effect of over 50% in size
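Fission yeast strain RE007, carrying one chromosomally integrated HIV-1 vpr copy, was seeded at OD 0.01 in PMG+AL medium with 23 nL pinned compound. After 24 h at 30 °C and 99% humidity, viability was read by BacTiter-Glo luminescence.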
Tb PYK inh = qHTS of Trypanosoma Brucei Inhibitors; TbPYK enzyme, Kinase-Glo Plus ATP luminescence, 45 min; Potency, µM (doses to about 76.8 µM), for inactives: at the highest dose activity, negative = inhibition, hits mostly inhibitors; actives 0.12% (n = 410,000); further: nearly all actives have a fitted effect of over 50% in size
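ADP (130 uM final) triggers the TbPYK reaction after compound addition; incubation is 45 min at room temperature. Kinase-Glo Plus is then added and luminescence imaged. Normalized data are fitted to concentration-effect curves.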
Starred values were filed as active, the others as inactive; ? = inconclusive; . = no result given; [ ] = another dose, or the depositor's remark. Hits are enriched below; roughly 3.7% of the tested compounds scored in any of these assays. Unless noted, the call rests on the fitted dose curve; in most records, active means well fitted curve in the direction sought with a large enough effect; inconclusive means small, poorly fitted or top-dose-only effect, or another doubt; inactive means no such curve, though single readings can be large; an effect the other way counts as inactive or inconclusive. On the % scale 0 is the no-effect control and ±100 the full control effect; potency means the concentration at half of the fitted maximal effect.

SMILES | FMDV antiviral | Sm TGR block | RE007 growth inh | Tb PYK inh
C1CN(CC2CCN(c3nc4nonc4nc3N3CCSCC3)CC2)CCO1 | 7% | 28µM* | 4% | 0%
CC(=O)Nc1cccc(NC(=O)Nc2ccc(C)c(Cl)c2)c1 | 23% | -13% | 5% | 0%
O=[N+]([O-])c1ccc(N2CCCCCC2)c2nonc12 | -7% | 1% | -12% | 1%
CCSc1nnc([C@H](Cc2ccccc2)NC(=O)OC(C)(C)C)o1 | 8% | 4% | -3% | -2%
CN1/C(=C\C=C2C(=O)NC(=S)NC2=O)C(C)(C)c2ccccc21 | -18% | 1% | 7% | -9%
O=C(c1ccc(S(=O)(=O)Cc2ccccc2Cl)c([N+](=O)[O-])c1)N1CCOCC1 | ? | 11µM* | 1% | 2%
O=C(COc1ccc(Cl)cc1)NCC(c1ccco1)S(=O)(=O)c1ccc(F)cc1 (configuration not stated) | -25% | 25µM* | . | 2%
N#Cc1c(C#N)c(SSc2c(C#N)c(C#N)c(N)n2-c2ccccc2)n(-c2ccccc2)c1N | 40µM* | . | -8% | 0.89µM*
C=CCN=c1scc(-c2ccc(F)cc2)n1/N=C/c1ccccn1 | 0% | -15% | -16% | 1%
Cc1ccc2oc(-c3cccc(NC(=S)NC(=O)/C=C/c4ccco4)c3)nc2c1 | ? | -26% | 2% | -9%
O=C(Cn1c(=O)n(Cc2ccc(C(=O)NCc3ccccc3Cl)cc2)c(=O)c2ccccc21)Nc1ccc(F)c(Cl)c1 | -6% | -8% | . | 1%
Cc1ccc(-c2onc(C)c2C)cc1S(=O)(=O)N1CCc2ccccc21 | ? | -7% | . | 3%
CCOC(=O)C1=C(C)NC(=O)NC1c1ccc([N+](=O)[O-])o1 (configuration not stated) | 4% | 40µM* | 9% | -1%
CCc1ncnc2cc(OC)c(OC)cc12 | . | . | . | 3%
O=C(NC1CCCCCC1)c1ccc2c(c1)sc1nc(-c3ccccc3)cn12 | -1% | -10% | . | 2%
CCOc1ccc(/C=C/C(=O)Nc2sc3c(c2C(=O)OC)C(C(=O)OC)CC3)cc1 (configuration not stated) | ? | -1% | . | ?
CCOc1ccc(S(=O)(=O)NCC(c2ccco2)S(=O)(=O)c2ccc(F)cc2)cc1 (configuration not stated) | 16% | 0.32µM* | . | 0%
CC(C)(C)c1ccc(CC(=O)N2CCC2(C)C(=O)Nc2cnc3ccccc3c2)cc1 (configuration not stated) | 20µM* | . | -17%[18.4 µM] | -2%
COc1cccc(-c2nnc3sc(-c4ccccc4)nn23)c1 | 37% | -1% | 2% | 5%
O=C(NCC(c1cccs1)N1CCOCC1)c1ccc(Br)o1 (configuration not stated) | -5% | 25µM* | 12% | 0%
Cc1cc(Cl)ccc1OCC(=O)N1CCOc2ccc(CN3C[C@@H](C)O[C@@H](C)C3)cc2C1 | -20% | . | . | .
COc1cccc2oc(-c3ccco3)cc(=O)c12 | ? | 7.9µM* | -3% | -10%
COC(=O)c1c(NC(=O)/C=C/C(=O)O)sc(C)c1-c1ccc(C)c(C)c1 | ? | -4% | -16% | -2%
COc1ccccc1OCC(=O)Nc1nnc(-c2ccco2)s1 | 21% | 32µM* | ? | -5%
Nc1ncnc2oc(-c3ccco3)c(-c3ccco3)c12 | . | 10µM* | 3% | -16%
SMILES | FMDV antiviral | Sm TGR block | RE007 growth inh | Tb PYK inh
CCOC(=O)COn1c(=O)c(-c2ccc(F)cc2)[n+]([O-])c2ccccc21 | -7% | 89µM* | -7% | 0%
CCOC(=O)c1cnc2ccc(OC)cc2c1NCc1ccccc1 | -7% | -1% | -6% | 8%
COc1ccccc1Nc1nc(N)nc(CCl)n1 | -4% | 28µM* | -3% | 5%
CCOc1ccc(C(=O)Nc2ccc(S(=O)(=O)N3CCCCC3c3cccnc3)cc2)cc1 (configuration not stated) | 32µM* | 0% | . | 3%
Cc1ccsc1CN(C(=O)COc1cccc(C)c1C)C1CCS(=O)(=O)C1 (configuration not stated) | -9% | 9% | . | -6%
O=[N+]([O-])c1ccc(C(c2sc3nc(-c4ccco4)nn3c2O)N2CCN(c3cccc(Cl)c3)CC2)cc1 (configuration not stated) | 14% | -1% | . | -16%
O=C1CCCC2=C1C(c1cccc(O)c1)c1c(ccc3ncccc13)N2 (configuration not stated) | 9% | 32µM* | -15% | -4%
CCOc1ccc(NC(=O)CN2CCN(CC(=O)c3ccc(OC)c(OC)c3)CC2)cc1 | -4% | 32µM* | -6% | -9%
O=C(Nc1ccccc1)Nc1ccc(Oc2ncnc3cc(Cl)ccc23)nc1 | -9% | 8% | 1% | -2%
CCCc1[nH]nc2c1C(c1ccccc1OC)C(C#N)=C(N)O2 (configuration not stated) | 28µM* | ? | -12% | -3%
CCOc1c(Br)cc(C2C=C(C(=O)O)Nc3ncnn32)cc1OC (configuration not stated) | -10% | 7% | . | 1%
O=c1c2c(-c3ccc(Cl)cc3)ccnc2[nH]n1-c1ccccc1 | 2% | 10% | . | 0%
CC(=O)c1cc(NC(=O)c2cccc(C(F)(F)F)c2)c(=O)oc1C | -21% | 35µM* | 6% | -21%
O=C(CSc1nc2ccccc2nc1Cc1ccccc1F)Nc1cccc(C(F)(F)F)c1 | -7% | 79µM* | . | -12%
Cc1ccc(NC(=O)c2ccc3c(c2)OCCO3)nc1 | 16µM* | 2% | -17% | -14%
Cc1ccccc1CN1C[C@@H]2C[C@@H](c3cnc(N4CCOCC4)s3)N3CCC[C@@]23C1=O | -11% | 16µM* | -1% | -5%
Cc1ccccc1/C=N/Nc1ccc(Cl)nn1 | 10% | 40µM* | 8% | 1%
CCCCC1=CC2=CC(=O)C(C)(OC(=O)c3cccs3)C(=O)C2=CO1 (configuration not stated) | -16% | . | -15% | -19%
CC(C)(C)c1ccc(/C=N/Nc2cccc(C(=O)O)c2)cc1 | 45µM* | 5% | 0% | -2%
NC(=O)C1=C(c2ccccc2)c2ccccc2C1=O | 32µM* | . | -3% | -28%
Cn1nc(-c2ccccn2)nc2c(=O)n(C)c(=O)nc1-2 | 1.3µM* | ? | -7% | 0%
C[N+](C)(C)Cc1ccccc1 | 35µM* | 5% | 24% | -3%
CC(C)(C)OC(=O)NCc1ccc(CNC(=O)c2[nH]cnc2C(=O)NCC(=O)OCc2ccccc2)cc1 | 28µM* | 1% | -6% | -5%
Cn1cccc1/C=C1/C(=O)NC(=O)N(Cc2ccc(F)cc2)C1=O | ? | -11% | -7% | -5%
COC(=O)c1cc(CNC(=O)c2ccc3ncccc3c2)cc(NC(=O)c2ccccc2Cl)c1 | 3% | . | . | .
O=C1NC(=O)/C(=C/c2ccc(N3CCOCC3)o2)N1 | -25% | 11µM* | 0% | -10%
COc1ccc(CCNC(=O)CC(c2ccccc2)c2cc(C)ccc2O)cc1OC (configuration not stated) | 18µM* | -8% | 3% | 6%

Compound activity deposited in PubChem by National Center for Advancing Translational Sciences (NCATS).
